Experimental data from PubChem BioAssay AID652104 (National Center for Advancing Translational Sciences (NCATS), 2013).
About 7,200 (1.8%) of roughly 410,000 compounds were called active. About 7% were inconclusive and are not listed. Many of the other results were omitted from the sample, so actives are more common in it than they were. Values without a mark were called inactive. Calls come from the whole dose curve; as a rule, active = well fitted activation curve with a large enough effect; inconclusive = small, poorly fitted or top-dose-only effect, or another doubt; inactive = no such curve, though single readings can be large or run the other way.

Experiment: qHTS of TDP-43 Inhibitors; note: nearly all actives have a fitted effect of over 50% in size; for growth rescue (activation): % of control where 0% means no effect
Conditions: TDP-43 expressing yeast growth rescue, BacTiter-Glo, 24 h; series mostly up to 46.1 µM; growth rescue (activation): at the top concentration
Procedure, shortened: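 Luminescence from BacTiter-Glo reports growth of TDP-43-expressing yeast after 24 hr at 30 deg C with compound. Cells were raffinose-pregrown to mid-log, then seeded in galactose medium at OD600=0.02.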
Potency is the fitted concentration of half-maximal effect.

SMILES | growth rescue (activation) | Potency
O=C1C(=O)N(CC2COc3ccccc3O2)c2ccccc21 (centres undefined) |  | 28.2 µM (active)
Cc1ccccc1Cn1c(C)c(C(=O)NCc2cccc(C(F)(F)F)c2)sc1=O | 22.3% | 
CCCCC(=O)OC1=CN(Cc2ccccc2)S(=O)(=O)c2ccccc21 | 1.17% | 
CCOc1cccc(CC(=O)N2CCc3c([nH]c4ccccc34)C2c2ccc(OC)cc2)c1OCC (centres undefined) | -0.232% | 
N#Cc1nc(/C=C/c2ccc(F)cc2)oc1NC1CCCCC1 | 7.58% | 
CCn1cc(C(=O)NCc2ccc(C)cc2)c(=O)c2cc(S(=O)(=O)N3CCc4ccccc4C3)ccc21 | -4% | 
COc1ccc(CNC(=O)C2=Cc3cccc(OC)c3OC2)cc1OC | 0% [at 9.22 µM] | 
CCn1c(CN2C(=O)CSc3ccccc32)n[nH]c1=S | -24.2% | 
CCOc1ccc(OCCSc2nc3ccccc3n2CC(=O)O)cc1 | -2.71% | 
Cc1ccccc1-n1nnnc1SCCCC(=O)c1ccc(F)cc1 |  | 35.5 µM (active)
COc1ccc(Cn2cc(CN3CCS(=O)(=O)N(Cc4ccc(-c5cccc(Cl)c5)cc4)C(C)C3=O)nn2)cc1 (centres undefined) | 17.6% | 
CCc1ccc(S(=O)(=O)n2ccnc2)cc1 | 16.1% | 
CC(C)(C)c1ccc(S(=O)(=O)N2CCN(C(=O)c3cc(-c4ccc(Br)cc4)n[nH]3)CC2)cc1 | 10.9% | 
CCOCCCn1c(SCC(=O)Nc2ccc(CC)cc2)nc2ccccc2c1=O | 8.55% | 
Cc1ccc(Nc2nc(-c3ccc(O)cc3O)cs2)nc1 |  | 20 µM (active)
Cc1cc(C)cc(NC(c2nnc(-c3cccc(F)c3)o2)c2ccc(F)cc2Cl)c1 (centres undefined) | 11.8% | 
Cc1ccc(Nc2ccc3cc(S(=O)(=O)N4CCCCC4)ccc3n2)cc1F | 21.6% | 
O=C(CO/N=C/c1ccccc1O)NNC(=O)c1ccccc1Cl |  | 3.16 µM (active)
O=C(Cn1c(=O)n(Cc2cccs2)c(=O)c2cccnc21)Nc1ccc(F)cc1 | -9.45% | 
O=C(c1ccc(N2CCOCC2)c([N+](=O)[O-])c1)N1CCN(S(=O)(=O)c2cccs2)CC1 | 1.03% | 
CC1(C)Cc2ccccc2/C(=C/C(=O)c2ccccc2)N1 |  | 12.6 µM (active)
CCCC12CN3CC(C)(CN(C1)C3c1ccccc1Cl)C2=O (centres undefined) | 11.8% | 

SMILES | growth rescue (activation) | Potency
O=C(CSc1nccn1-c1ccc(F)cc1)Nc1cccc2ccccc12 |  | 17.8 µM (active)
COc1ccc(-c2ccc(CN3C(C(C)C)C(=O)N(Cc4cn(CC5CCCCC5)nn4)CCS3(=O)=O)cc2)cn1 (centres undefined) | 18.7% | 
CCc1ccccc1NC(=O)c1cnn(-c2ccc(F)cc2)c1C1CCNCC1 | 23% | 
Cc1ccc(Cl)cc1N(C)C(=O)Cn1nc(Cc2cccnc2)c2ccccc2c1=O | -12.3% | 
COc1ccccc1CNC(=O)C(Cc1ccccc1)NS(=O)(=O)c1ccc2c(c1)oc(=O)n2C (centres undefined) | 16.4% | 
CCOC(=O)c1ccc(NC(=O)CC2C(=O)N(c3cccc(OC)c3)C(=O)N2C2CCCCC2)cc1 (centres undefined) | -1.66% | 
CCN(CC)C(=O)CSc1ncnc2c1cnn2-c1ccccc1 |  | 15.8 µM (active)
O=C(Cc1ccc([N+](=O)[O-])cc1)NCCS(=O)(=O)N1CCN(c2ccccc2)CC1 | 10.9% | 
S=c1[nH]nc(Nc2ccccc2)s1 | 1.28% | 
Nc1ccccc1Sc1cc(Cl)nnc1Cl |  | 12.6 µM (active)
O=[N+]([O-])c1ccc(CN2CC(N3CCC(c4ccccc4)CC3)CS2(=O)=O)cc1 (centres undefined) |  | 25.1 µM (active)
COc1ccccc1CNC(=O)c1cc(-c2cc(F)ccc2OC)n[nH]1 |  | 22.4 µM (active)
C/C(=N\NC(=O)Cc1ccccc1[N+](=O)[O-])c1cccnc1 | 6.54% | 
CCC(C)c1ccc2oc(-c3ccc(NC(=O)c4cc5ccccc5o4)cc3)nc2c1 (centres undefined) | 19.4% | 
CCOc1ccc(CNC(=O)C2CCN(c3nnc(-n4cccc4CNc4ccc(C)cc4)s3)CC2)cc1OC | 9.74% | 
O=S(=O)(Nc1ccc(OC(F)(F)F)cc1)c1cccc2nonc12 |  | 11.2 µM (active)
Cc1ccc(Cl)cc1N1CCN(S(=O)(=O)c2cc3[nH]c(=O)c(=O)[nH]c3cc2C)CC1 | 4.73% | 
Cc1ccccc1OCc1nc2c3cnn(-c4ccccc4F)c3ncn2n1 | 22% | 
CCC(C)C(=O)Nc1ccccc1N1CCN(c2ccc(F)cc2)CC1 (centres undefined) |  | 25.1 µM (active)
CSc1cccc(NC(=O)CSc2ccccc2)c1 |  | 14.1 µM (active)
COc1cc([N+](=O)[O-])ccc1NC(=S)N1CCN(c2ccccn2)CC1 | -14.3% | 
CCc1ccc2oc(-c3ccc(C)c(NC(=O)/C=C/c4ccco4)c3)nc2c1 | 19.8% | 

SMILES | growth rescue (activation) | Potency
COc1ccc(C2=CC(c3ccccc3Cl)n3nc(-c4ccc(Cl)cc4)nc3N2)cc1 (centres undefined) | 9.18% | 
Cc1cc(Cl)ccc1OCc1nc(-c2ccncc2)no1 |  | 20 µM (active)
CCS(=O)(=O)N1CCc2cc(C(=O)NCc3ccc(C)cc3)ccc21 | 20.1% | 
CCN(C(=O)CSc1nnc(C)n2c1cc1occc12)c1ccccc1 | 0% | 
CC1C(=O)N(Cc2cn(Cc3ccco3)nn2)CCS(=O)(=O)N1Cc1ccc(-c2cccc(CO)c2)cc1 (centres undefined) | 19.9% | 
CCCOc1ccc(C(=O)Nc2ccc3oc(-c4cccc(Cl)c4Cl)nc3c2)cc1 | 11.7% | 
Cc1ccccc1NC(=O)CSC1=NCCN1 | 16.4% | 
CCN(Cc1ccccc1)S(=O)(=O)c1ccc2c(c1)CCCN2C(C)=O | 0% | 
COCCCNC(=O)c1ccc2c(c1)ncn2-c1ccccc1OC | 7.43% | 
COc1ccc(-c2nc3ccccc3o2)cc1NC(=O)c1cc([N+](=O)[O-])ccc1N1CCOCC1 | 13.1% | 
CC(C)Sc1ncnc2c1cnn2-c1ccccc1 |  | 12.6 µM (active)
CCCn1c(C2CCCN2c2nc(-c3ccc(OC)cc3)cs2)nc2ccccc21 (centres undefined) | 3.8% | 
Cc1ccc(S(=O)(=O)NCC(=O)N2CCOCCOCCOCCOCC2)cc1 | -6.52% | 
COc1cccc(-c2nnc3n(CCc4ccccc4)c(=O)c4ccccc4n23)c1O | 8.42% | 
CCNC(=O)Cn1nc(C)n2c(cc3c(OC)cccc32)c1=O | 18.2% | 
Cc1ccc(-c2nn3c(=O)cc(CN4CCN(C(=O)Nc5cccc(C(F)(F)F)c5)CC4)nc3s2)cc1 | 21.4% | 
O=S(=O)(c1ccc(Br)cc1)c1nnn2c1nc(N1CCOCC1)c1sccc12 | 3.38% | 
CC(C)(C)N(Cc1ccccc1)C(=O)c1ccncc1 | 6.52% | 
Cc1cccc(C)c1NC(=O)N1CC(C)OC(C)C1 (centres undefined) | -20.1% | 
Cc1cccc(C(=O)Nc2ccc(-c3nc4ccccc4s3)c(C)c2)c1 | 29.6% | 
